Assay results published in PubChem BioAssay (Tox21).
Records with an inconclusive call do not appear. Activity calls are given as the source filed them. Unless noted, calls follow the shape of the dose curve; as a rule, active = well fitted curve in the direction sought with a large enough effect in the repeat runs; inconclusive = weak or mixed curves; inactive = no such curve, though single readings can be large; an effect the other way counts as inactive or inconclusive.

Legend:
[1] = qHTS assay to identify small molecule antagonists of the estrogen related receptor (ERR) signaling pathway from Tox21 library - cell viability counter screen (AID 1224834); also: nearly all actives have a fitted effect of over 30% in size
Procedure, shortened: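 Counter screen run in ERR cells (2,000 cells/well): cells pre-incubated 6 h, then treated with compounds for 17.5 h at 37 C. Fluorescence was read 30 min after CellTiter-Fluor addition.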

[2] = target: Luciferin 4-monooxygenase (Photinus pyralis) (UniProt P08659); experiment: qHTS assay to identify small molecule inhibitors of firefly luciferase (AID 1224835); also: nearly all actives have a fitted effect of over 25% in size; also: potency is read from the fitted curve at half-maximal effect
Luciferin 4-monooxygenase (Photinus pyralis), sequence (P08659 whole entry, looked up): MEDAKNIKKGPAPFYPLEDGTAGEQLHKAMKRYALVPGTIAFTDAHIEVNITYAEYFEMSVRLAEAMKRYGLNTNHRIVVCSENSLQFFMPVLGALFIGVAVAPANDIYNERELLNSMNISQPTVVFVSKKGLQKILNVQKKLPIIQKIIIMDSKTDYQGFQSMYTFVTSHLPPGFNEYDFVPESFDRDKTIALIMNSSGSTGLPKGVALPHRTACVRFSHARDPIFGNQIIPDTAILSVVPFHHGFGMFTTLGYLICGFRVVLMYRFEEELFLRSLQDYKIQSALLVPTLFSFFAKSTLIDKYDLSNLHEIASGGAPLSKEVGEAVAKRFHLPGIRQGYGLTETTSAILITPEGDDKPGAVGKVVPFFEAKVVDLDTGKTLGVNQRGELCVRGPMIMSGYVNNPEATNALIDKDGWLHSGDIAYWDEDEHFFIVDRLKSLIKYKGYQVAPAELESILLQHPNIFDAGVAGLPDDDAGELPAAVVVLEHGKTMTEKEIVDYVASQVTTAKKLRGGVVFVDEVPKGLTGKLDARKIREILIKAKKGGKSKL
Procedure, shortened: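 Biochemical qHTS: compounds run as interplate titrations against purified firefly enzyme, with D-luciferin and ATP each at its KM concentration. Light output recorded by CCD imaging.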

[3] = qHTS assay to identify small molecule agonists of the constitutive androstane receptor (CAR) signaling pathway - cell viability counter screen (AID 1224836); also: nearly all actives have a fitted effect of over 45% in size
Procedure, shortened: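 23 h treatment, 37 C, 5% CO2. Cell line: HepG2 stably expressing hCAR with a CYP2B6-2.2kb construct. Co-treatment: PK11195, 0.75 uM final. Read-out: CellTiter-Fluor fluorescence intensity.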

[4] = qHTS assay to identify small molecule antagonists of the constitutive androstane receptor (CAR) signaling pathway - cell viability counter screen (AID 1224837); also: nearly all actives have a fitted effect of over 45% in size
Procedure, shortened: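 CITCO at 50 nM final was added alongside compounds (15 concentrations) to double-stable hCAR/CYP2B6-2.2kb HepG2 cells. Following 23 hr at 37 C, cell viability was quantified by CellTiter-Fluor fluorescence intensity.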

[5] = qHTS assay to identify small molecule antagonists of the estrogen related receptor signaling pathway with the pleiotropic PPARgamma coactivator (PGC) from Tox21 10K library - cell viability counter screen (AID 1224840; active = well fitted cell-killing curve with a large enough effect in the repeat runs, not every such curve was filed as active; also: nearly all actives have a fitted effect of over 40% in size)
Procedure, shortened: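 Readout: fluorescence intensity from CellTiter-Fluor after 30 min at 37 C/5% CO2. Preceded by 17.5 h treatment of PGC/ERR cells with DMSO-dissolved compounds, added 6 h post-seeding.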

[6] = target: Thyrotropin receptor (Homo sapiens) (UniProt P16473); experiment: qHTS assay to identify small molecule agonists of the thyroid stimulating hormone receptor (TSHR) signaling pathway (AID 1224843; calls by dose curve; also: nearly all actives have a fitted effect of over 45% in size)
Thyrotropin receptor (Homo sapiens), sequence (P16473 whole entry, looked up): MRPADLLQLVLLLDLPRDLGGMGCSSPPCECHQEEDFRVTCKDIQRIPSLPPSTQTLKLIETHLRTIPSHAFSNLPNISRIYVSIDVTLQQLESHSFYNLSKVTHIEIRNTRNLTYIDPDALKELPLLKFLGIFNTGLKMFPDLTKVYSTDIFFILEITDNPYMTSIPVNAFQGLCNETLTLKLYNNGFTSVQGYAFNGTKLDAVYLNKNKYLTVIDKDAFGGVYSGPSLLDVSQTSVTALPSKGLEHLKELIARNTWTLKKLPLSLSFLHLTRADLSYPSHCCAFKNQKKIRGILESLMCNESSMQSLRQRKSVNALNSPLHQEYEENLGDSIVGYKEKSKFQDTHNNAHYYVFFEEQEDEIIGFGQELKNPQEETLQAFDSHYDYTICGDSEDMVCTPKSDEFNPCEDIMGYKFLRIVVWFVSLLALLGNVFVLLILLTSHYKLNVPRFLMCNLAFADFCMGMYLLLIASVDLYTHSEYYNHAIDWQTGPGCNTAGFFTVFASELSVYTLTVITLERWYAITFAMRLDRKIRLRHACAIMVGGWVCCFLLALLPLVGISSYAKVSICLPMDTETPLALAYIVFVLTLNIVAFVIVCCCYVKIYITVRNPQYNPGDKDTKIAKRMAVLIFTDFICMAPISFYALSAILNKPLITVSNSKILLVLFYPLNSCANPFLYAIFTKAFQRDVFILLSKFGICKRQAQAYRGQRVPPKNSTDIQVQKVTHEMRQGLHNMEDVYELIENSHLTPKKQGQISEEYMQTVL
Procedure, shortened: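 HEK293/TSHR, 800 cells/well; cpd 30 min RT; add cAMP-d2 + anti-cAMP-cryptate, 1 h RT; fluorescence read on plate reader. 15-pt titration, n=3.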

[7] = qHTS assay to identify small molecule agonists of the hypoxia (HIF-1) signaling pathway - cell viability counter screen (AID 1224844; calls by dose curve; also: nearly all actives have a fitted effect of over 50% in size)
Procedure, shortened: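 In this counter screen, HRE-bla ME-180 cell viability after 17 hrs of compound exposure at 37C was read by CellTiter-Glo luminescence, multiplexed with the beta-lactamase reporter measurement.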

[8] = qHTS assay to identify small molecule agonists of H2AX (AID 1224845; active = well fitted activation curve with a large enough effect in the signal ratio in the repeat runs, not every such curve was filed as active; the % refers to the signal ratio)
Procedure, shortened: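 Wild-type CHO-K1 cells, plated overnight, exposed 3hr at 37C to 15 concentrations (0.76% DMSO final). Lysed, then HTRF anti-pH2AX (S139) cryptate and anti-H2AX-d2 antibodies, 24 hr room temperature; 665/620 nm emission read.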

[9] = qHTS assay to identify small molecule agonists of the hypoxia (HIF-1) signaling pathway (AID 1224846; active = well fitted activation curve with a large enough effect in the signal ratio in the repeat runs, not every such curve was filed as active; the % refers to the signal ratio)
Procedure, shortened: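 ME-180 HRE-bla reporter cells; compounds in DMSO, 17 h at 37C; read-out beta-lactamase via CCF4-AM FRET.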

[10] = qHTS assay to identify small molecule agonists of H2AX - cell viability counter screen (AID 1224847; calls by dose curve; also: top concentration of the series differs between compounds; nearly all actives have a fitted effect of over 30% in size)
Procedure, shortened: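 Compounds tested at 15 concentrations were incubated 3 hr at 37C with wild-type CHO-K1 cells; cellular ATP-based luminescence (CellTiter-Glo) indicated viability.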

[11] = qHTS RealTime-Glo MT Cell Viability Assay in HepG2 cells - 24 hour (AID 1224867); also: nearly all actives have a fitted effect of over 50% in size
Procedure, shortened: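 Compound treatment began 5 h after plating HepG2 cells (600/well) with NanoLuc luciferase and prosubstrate. Plates stayed at 37 C for 40 h; luminescence was captured at six time points, 0 h through 40 h.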

[12] = qHTS RealTime-Glo MT Cell Viability Assay in HEK293 cells - 32 hour (AID 1224868); also: top concentration of the series differs between compounds; nearly all actives have a fitted effect of over 50% in size
Procedure, shortened: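 Quantitative high-throughput screen of the Tox21 10K library in HEK293: cells and RealTime-Glo reagents plated together, compound added at 5 h, luminescence monitored through 40 h at 37 C.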

[13] = A CellTox Green Cytotoxicity Assay to monitor cytotoxicity in HEK293 cells - 0 hour (AID 1224869); also: nearly all actives have a fitted effect of over 50% in size
Procedure, shortened: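 Real-time, in one plate: 600 HEK293 cells/well with dead-cell DNA dye, pinned compound after 5 h, 37 C incubation over 40 h; viable cells give no appreciable fluorescence.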

[14] = qHTS RealTime-Glo MT Cell Viability Assay in HepG2 cells - 40 hour (AID 1224870); also: nearly all actives have a fitted effect of over 50% in size
Procedure, shortened: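 HepG2 cells (600/well) mixed with RealTime-Glo MT reagent, settled 5 h at 37 C/5% CO2 before compound addition. Nonlytic NanoLuc luminescence from viable-cell prosubstrate reduction read repeatedly during 40 h treatment at 37 C.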

[15] = qHTS assay to identify small molecule antagonists of the estrogen related receptor signaling pathway with the pleiotropic PPARgamma coactivator (PGC) from Tox21 10K library (AID 1224841; call rule not given here)
Procedure, shortened: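 One-Glo luminescence, measured after half an hour at room temperature, quantified reporter output of PGC/ERR cells. These had been plated at 2,000 per well, incubated 6 h, dosed with compounds in DMSO, then kept 18 h at 37 C.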

[16] = qHTS assay to identify small molecule agonists of the estrogen related receptor signaling pathway with the pleiotropic PPARgamma coactivator (PGC) from Tox21 10K library (AID 1224842); also: nearly all actives have a fitted effect of over 15% in size
Procedure, shortened: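 PGC/ERR reporter cell line, 2,000 cells per well, incubated 6 h at 37 C before 23 nL compound in DMSO was added. After 18 h at 37 C, One-Glo luminescence read following 30 min at room temperature.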

[17] = qHTS assay to identify small molecule antagonists of the estrogen related receptor (ERR) signaling pathway from Tox21 library (AID 1224848); also: nearly all actives have a fitted effect of over 50% in size
Procedure, shortened: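 Compounds dissolved in DMSO are pin-transferred onto ERR reporter cells (2,000 per well) that have settled for 6 h at 37 C. Plates then incubate 18 h at 37 C before ONE-Glo luciferase reagent and a luminescence read 30 min later.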

[18] = qHTS assay to identify small molecule agonists of the estrogen related receptor (ERR) signaling pathway from Tox21 library (AID 1224849; calls by dose curve; also: nearly all actives have a fitted effect of over 15% in size); settings: ERR reporter cell line, ONE-Glo luciferase, 18 h; at 92.4 µM (top of the series) unless noted
Procedure, shortened: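 Luciferase activity in ERR pathway reporter cells served as the agonist readout; exposure lasted 18 h at 37 C, with ONE-Glo detection after 30 min at room temperature.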

[19] = target: Nuclear receptor subfamily 1 group I member 3 (Homo sapiens) (UniProt Q14994); experiment: qHTS assay to identify small molecule agonists of the constitutive androstane receptor (CAR) signaling pathway (AID 1224839);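 also: HepG2 cells stably carrying human CAR and a CYP2B6 luciferase reporter; nearly all actives have a fitted effect of over 15% in size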
Nuclear receptor subfamily 1 group I member 3 (Homo sapiens), sequence (Q14994 whole entry, looked up): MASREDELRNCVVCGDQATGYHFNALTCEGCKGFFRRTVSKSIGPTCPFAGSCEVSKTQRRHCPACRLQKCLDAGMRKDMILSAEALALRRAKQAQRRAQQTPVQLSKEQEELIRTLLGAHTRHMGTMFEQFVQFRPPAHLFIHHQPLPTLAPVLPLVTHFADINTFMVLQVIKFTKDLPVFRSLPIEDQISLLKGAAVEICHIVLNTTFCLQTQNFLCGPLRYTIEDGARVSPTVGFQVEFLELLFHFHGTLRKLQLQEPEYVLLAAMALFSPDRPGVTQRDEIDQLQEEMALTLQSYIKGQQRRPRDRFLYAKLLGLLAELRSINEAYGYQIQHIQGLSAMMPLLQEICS
Procedure, shortened: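 Compounds tested at 15 concentrations on HepG2 cells stably harbouring hCAR and CYP2B6-2.2kb reporter constructs, co-treated with PK11195 (0.75 uM final), 24 h at 37 C; luminescent reporter signal quantified.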
% is scaled to controls: 0 for no effect and ±100 for the full control effect.

Cc1cc(C)cc(OCC2CNC(=O)O2)c1 (stereo unspecified)
inactive: Potency [1] | Potency [2] | outcome [3] | outcome [4] | outcome [5] | outcome [6] | Potency [7] | outcome [8] | outcome [9] | Potency [10] | outcome [11] | Potency [12] | Potency [13] | Potency [14]

Nc1[nH]c(=O)ncc1F
inactive: Potency [1] | Potency [2] | outcome [3] | outcome [4] | outcome [5] | Potency [15] | Potency [16] | Potency [7] | outcome [8] | Potency [10] | Potency [17] | activity change, positive = activation [18] -0.92% [at 42.5 µM] | Potency [12] | Potency [13] | Potency [14]

CCCCCCCCCCCl
inactive: Potency [1] | Potency [2] | outcome [3] | outcome [4] | outcome [5] | Potency [15] | Potency [16] | outcome [8] | outcome [9] | Potency [10] | Potency [17] | activity change, positive = activation [18] 0.564% | outcome [11] | Potency [12] | Potency [13] | Potency [14]

COC(=O)CCCCCCCCC(=O)OC
inactive: Potency [1] | Potency [2] | outcome [3] | outcome [4] | outcome [5] | Potency [15] | Potency [16] | outcome [6] | Potency [7] | outcome [8] | outcome [9] | Potency [10] | Potency [17] | activity change, positive = activation [18] 0.842% | outcome [11] | Potency [12] | Potency [13] | Potency [14]

CCCCCCC(CCCCCCCCCCC(=O)OCC(COC(C)=O)OC(C)=O)OC(C)=O (stereo unspecified)
inactive: Potency [1] | Potency [2] | outcome [3] | outcome [4] | outcome [5] | outcome [6] | Potency [7] | outcome [8] | outcome [9] | Potency [10] | outcome [11] | Potency [12] | Potency [13] | Potency [14]

COC(=O)C1=C(C)NC(C)=C(C(=O)OCC(C)=O)C1c1ccccc1[N+](=O)[O-] (stereo unspecified)
inactive: Potency [1] | Potency [2] | outcome [3] | outcome [4] | Potency [19] | outcome [5] | Potency [15] | Potency [16] | outcome [9] | Potency [17] | activity change, positive = activation [18] -8.69% [at 42.5 µM] | outcome [11] | Potency [12] | Potency [13] | Potency [14]

CC1=CC(C)C(C=O)C(C)C1 (stereo unspecified)
inactive: Potency [1] | Potency [2] | outcome [3] | outcome [4] | Potency [19] | outcome [5] | outcome [6] | Potency [7] | outcome [9] | Potency [10] | Potency [12] | Potency [13] | Potency [14]

CC(C)[C@H](N)C(=O)OCCOCn1cnc2c(=O)[nH]c(N)nc21
inactive: Potency [1] | Potency [2] | outcome [3] | outcome [4] | outcome [5] | outcome [6] | Potency [7] | outcome [8] | outcome [9] | Potency [10] | outcome [11] | Potency [12] | Potency [13]

CC(C)(C)C(=O)/C=C/c1ccc(Cl)cc1
inactive: Potency [1] | outcome [3] | outcome [4] | Potency [19] | outcome [5] | Potency [15] | Potency [16] | outcome [6] | Potency [10] | Potency [17] | activity change, positive = activation [18] 1.54% | outcome [11] | Potency [12] | Potency [13] | Potency [14]
active: Potency [2] 25.2 µM

CC(=O)OC(C)(C)C
inactive: Potency [1] | Potency [2] | outcome [3] | outcome [4] | outcome [5] | Potency [15] | Potency [16] | Potency [7] | outcome [8] | outcome [9] | Potency [10] | Potency [17] | activity change, positive = activation [18] 0.24% | outcome [11] | Potency [12] | Potency [13] | Potency [14]

CCC(C(=O)NC(N)=O)c1ccccc1 (stereo unspecified)
inactive: Potency [1] | Potency [2] | outcome [3] | outcome [4] | outcome [5] | Potency [15] | Potency [16] | outcome [6] | Potency [7] | outcome [8] | outcome [9] | Potency [17] | activity change, positive = activation [18] -3.04% | outcome [11] | Potency [12] | Potency [13] | Potency [14]

Cn1cnc2c(=O)[nH]c(N)nc21
inactive: Potency [1] | Potency [2] | outcome [3] | outcome [4] | Potency [19] | outcome [5] | outcome [6] | Potency [7] | outcome [9] | Potency [10] | outcome [11] | Potency [12] | Potency [13] | Potency [14]

CC1=CCC2C(C1)C2(C)C (stereo unspecified)
inactive: Potency [1] | Potency [2] | outcome [3] | outcome [4] | Potency [19] | outcome [5] | Potency [7] | outcome [8] | outcome [9] | Potency [10] | outcome [11] | Potency [12] | Potency [13] | Potency [14]
